# Assay results: PubChem BioAssay (NCATS)
# Records with an inconclusive call do not appear. A call without a number means that no potency is given here. Active and inactive are the calls of the source. The call rests on the fitted dose curve; in most records, active means well fitted inhibition curve with a large enough effect; inconclusive means small, poorly fitted or top-dose-only effect, or effect the other way; inactive means flat fitted curve, though single readings scatter.
# Biological target: ATP-dependent 6-phosphofructokinase (Trypanosoma brucei brucei) (UniProt O15648)
# Sequence (O15648 whole entry, looked up): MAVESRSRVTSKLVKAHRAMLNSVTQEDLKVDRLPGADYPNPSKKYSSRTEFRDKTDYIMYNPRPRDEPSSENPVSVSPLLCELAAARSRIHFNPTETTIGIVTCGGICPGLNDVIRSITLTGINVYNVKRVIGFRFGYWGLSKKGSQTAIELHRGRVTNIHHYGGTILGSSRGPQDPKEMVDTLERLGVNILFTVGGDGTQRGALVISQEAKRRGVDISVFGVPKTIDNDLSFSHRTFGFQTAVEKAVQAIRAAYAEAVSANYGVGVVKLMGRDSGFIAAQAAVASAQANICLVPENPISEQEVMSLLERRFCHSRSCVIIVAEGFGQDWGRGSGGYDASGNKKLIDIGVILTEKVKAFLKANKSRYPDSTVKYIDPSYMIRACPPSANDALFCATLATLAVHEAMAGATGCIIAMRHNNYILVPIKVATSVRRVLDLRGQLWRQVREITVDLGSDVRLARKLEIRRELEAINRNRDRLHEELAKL
# Experiment: qHTS Assay to Find Inhibitors of T. brucei phosphofructokinase: hit validation (AID 492961);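 further: luminescence reports ADP formed as PFK phosphorylates fructose-6-phosphate with ATP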
# Conditions: T. brucei PFK, ADP-Glo luminescence; series mostly up to 51.4 µM
# Method in brief: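 Measures ADP output of PFK (1.25 nM) at 0.1 mM ATP, 0.5 mM F6P, pH 8.0 TEA buffer with 5 mM MgCl2. No-enzyme wells define full inhibition; uninhibited enzyme wells define zero.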
row,SMILES,Potency
1,CC(=O)N[C@@H]1C(O[C@H]2O[C@H](C(=O)O)C(O)[C@H](O)[C@H]2O)[C@H](O)[C@@H](CO)O[C@H]1O[C@@H]1C(C(=O)O)O[C@@H](O[C@H]2[C@H](O)[C@@H](CO)OC(O)[C@@H]2NC(C)=O)[C@H](O)[C@H]1O (stereo not given in full),inactive
2,C=Cc1ccc(S(=O)(=O)O)cc1,inactive
3,O=C(O)CCC(=O)c1ccc(-c2ccccc2)cc1,inactive
4,Cc1cccc(C)c1NC(=O)C1CCCCN1C (stereo not given),inactive
5,CCC(=O)c1ccc2c(c1)N(CCCN1CCN(CCO)CC1)c1ccccc1S2,inactive
6,CCN(CC)CCOC(=O)c1cccnc1,inactive
7,CC(=O)[O][Al][O]C(C)=O,inactive
8,OCCCNc1ccccc1,inactive
9,Cc1ncc(C[n+]2csc(CCOP(=O)(O)OP(=O)(O)O)c2C)c(N)n1,inactive
10,CC(=O)Nc1c(I)c(C(=O)O)c(I)c(N(C)C(C)=O)c1I,inactive
11,CC(C)c1nc(N(C)S(C)(=O)=O)nc(-c2ccc(F)cc2)c1/C=C/C(O)CC(O)CC(=O)O (stereo not given),inactive
12,O=P(O)(O)OP(=O)(O)O,inactive
13,Cc1nc(NS(=O)(=O)c2ccc(N)cc2)nc(C)c1Br,inactive
14,CC(C)(C)CC(C)(C)c1ccc(OCCO)cc1,inactive
15,CC(C)=CCC/C(C)=C/C=C/C(C)=C/C=C/C(C)=C/C=C/C=C(C)/C=C/C=C(C)/C=C/C=C(\C)CCC=C(C)C,inactive
16,C/C=C/C=C/C(=O)O,inactive
17,c1ccc2ccccc2c1,inactive
18,O=C(O)c1ccc(NC(=O)[C@H](Cc2ccc(O)cc2)NC(=O)c2ccccc2)cc1,inactive

row,SMILES,Potency
1,Cn1c(O)c(N=NC(N)=S)c2ccccc21,inactive
2,CCCCCCCCCCCCCCCCCCCCCC(=O)Nc1ccn([C@@H]2O[C@H](CO)[C@@H](O)[C@@H]2O)c(=O)n1,inactive
3,Cn1c(=O)c2c(ncn2CCOC(=O)C(C)(C)Oc2ccc(Cl)cc2)n(C)c1=O,inactive
4,CC(=O)Nc1ccc(OC(=O)c2ccccc2O)cc1,inactive
5,O=C1c2ccccc2C(=O)C1c1ccc(Cl)cc1,inactive
6,CN(C)C(=O)CCSC(SCCC(=O)O)c1cccc(/C=C/c2ccc3ccc(Cl)cc3n2)c1 (stereo not given),inactive
7,C/C(=C\C(=O)OCCCCCCCCC(=O)O)C[C@@H]1OC[C@H](C[C@@H]2O[C@H]2[C@@H](C)[C@H](C)O)[C@@H](O)[C@H]1O,inactive
8,Cc1ccc(C(C)(C)c2ccc(C)cc2)cc1,inactive
9,C[Si](C)(C)O[Si](C)(C)C,inactive
10,C=CC[C@@H]1/C=C(\C)C[C@H](C)C[C@H](OC)[C@H]2O[C@@](O)(C(=O)C(=O)N3CCCC[C@H]3C(=O)O[C@H](/C(C)=C/[C@@H]3CC[C@@H](O)[C@H](OC)C3)[C@H](C)[C@@H](O)CC1=O)[C@H](C)C[C@@H]2OC,inactive
11,CCCCCCOC(=O)c1cccnc1,inactive
12,COc1ccc2c(c1)OC(C)(C)C(c1ccccc1)C2c1ccc(OCCN2CCCC2)cc1 (stereo not given),inactive
13,CCCC(=O)O,inactive
14,Cc1ncc[nH]1,inactive
15,Cc1cc(=O)c(C(=O)N[C@@H](C(=O)N[C@@H]2C(=O)N3C(C(=O)O)=C(CSc4nnnn4C)CS[C@H]23)c2ccc(O)cc2)c[nH]1,inactive
16,OCC1(CO)COC(C(Cl)(Cl)Cl)OC1,inactive
17,O=P(O)(O)OC[C@H](O)CO,inactive
